Drawing on PMC7862700, “An all-to-all approach to the identification of sequence-specific readers for epigenetic DNA modifications on cytosine”, this text covers binding signal for 40 sequences.

HSF1, sequence (Q00613 whole entry): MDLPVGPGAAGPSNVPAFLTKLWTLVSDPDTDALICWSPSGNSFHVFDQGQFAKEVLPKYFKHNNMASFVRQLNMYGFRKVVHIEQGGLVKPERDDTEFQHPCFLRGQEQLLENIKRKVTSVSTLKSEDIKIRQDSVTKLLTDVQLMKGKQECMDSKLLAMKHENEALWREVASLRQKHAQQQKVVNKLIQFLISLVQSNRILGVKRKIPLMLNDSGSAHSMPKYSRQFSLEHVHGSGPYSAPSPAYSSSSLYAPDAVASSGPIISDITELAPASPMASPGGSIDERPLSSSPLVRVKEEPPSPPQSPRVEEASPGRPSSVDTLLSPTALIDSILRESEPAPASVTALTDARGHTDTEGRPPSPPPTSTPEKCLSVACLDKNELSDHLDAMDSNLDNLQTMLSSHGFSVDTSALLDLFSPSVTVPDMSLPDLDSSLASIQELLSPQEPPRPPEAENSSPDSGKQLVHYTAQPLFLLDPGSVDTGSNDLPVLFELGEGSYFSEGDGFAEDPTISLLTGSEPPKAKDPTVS

The target in one assay is T1, FEV (Homo sapiens, UniProt Q99581 1-238).
T1 sequence: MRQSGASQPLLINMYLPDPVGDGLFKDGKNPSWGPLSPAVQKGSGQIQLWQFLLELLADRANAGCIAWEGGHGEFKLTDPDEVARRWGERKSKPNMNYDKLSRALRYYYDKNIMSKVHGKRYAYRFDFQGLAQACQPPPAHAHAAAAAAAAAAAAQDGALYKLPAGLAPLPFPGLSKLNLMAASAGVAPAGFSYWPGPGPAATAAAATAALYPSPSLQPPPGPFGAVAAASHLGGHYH
Briefly: DAPPL (digital affinity profiling via proximity ligation, sequencing); 10 mM Tris-HCl pH 7.5, 50 mM NaCl, 1 mM DTT, 4% glycerol, room temperature, 30 min; GST-TFs on glutathione beads, 16-mer random dsDNA library, 0.1% formaldehyde crosslink after washing; high values mean tight binding. To be noted: protein: recombinant; tags: N-terminal GST; dsDNA, one strand shown. The method, boiled down:
(§1)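 Human transcription factors carrying a GST fusion were produced in yeast, bound to glutathione beads, tagged with DNA barcodes and pooled together with a tag-only sample. Each pool was held with 200 nmole of a random double-stranded 16-mer DNA library in Tris/NaCl/DTT/glycerol buffer for 30 min at room temperature, then washed, crosslinked in 0.1% formaldehyde, proximity-ligated with BsaI/T4 ligase (1 h, 37 °C), PCR-amplified and sequenced on an Illumina NextSeq500. Binding signal is the read frequency of each hexamer for a given factor divided by its frequency in the tag-only sample.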
Take TAAGTA: the binding signal is 1.16 fold enrichment (6-mer frequency, TF over GST control).
Consider TTGATG, for which the binding signal was 1.52 fold enrichment (6-mer frequency, TF over GST control).
For the sequence TTTGCT, the binding signal is 1.16 fold enrichment (6-mer frequency, TF over GST control).
Still for that read-out and setting: in the case of CCTGCT it was 1.67 fold enrichment (6-mer frequency, TF over GST control).
For TTCGAA, the binding signal is 1.13 fold enrichment (6-mer frequency, TF over GST control).
For AATCCT, the binding signal was 1.32 fold enrichment (6-mer frequency, TF over GST control).
As for TCCGCC, the binding signal is 1.88 fold enrichment (6-mer frequency, TF over GST control).
ATAACT: the binding signal is 1.22 fold enrichment (6-mer frequency, TF over GST control).
Turning to GGCTCA, the binding signal is 1.22 fold enrichment (6-mer frequency, TF over GST control).
Same read-out and setting: the figure for AACTAG is 1.14 fold enrichment (6-mer frequency, TF over GST control); for ACGTTC it is 1.3 fold enrichment (6-mer frequency, TF over GST control); for GCACTT it is 2.33 fold enrichment (6-mer frequency, TF over GST control).
Turning to CTTGCG, the binding signal is 1.32 fold enrichment (6-mer frequency, TF over GST control).
As for TTCATG, the binding signal was 1.23 fold enrichment (6-mer frequency, TF over GST control).
Take CCTGGA: the binding signal is 1.27 fold enrichment (6-mer frequency, TF over GST control).
Regarding CTACTT, the binding signal is 2.08 fold enrichment (6-mer frequency, TF over GST control).
For CGTTTC, the binding signal is 1.98 fold enrichment (6-mer frequency, TF over GST control).
For TTGGCA, the binding signal is 1.13 fold enrichment (6-mer frequency, TF over GST control).
Turning to GCCTCG, the binding signal is 1.25 fold enrichment (6-mer frequency, TF over GST control).
CGCTTC: the binding signal was 2.28 fold enrichment (6-mer frequency, TF over GST control).
GATCTT: the binding signal is 1.14 fold enrichment (6-mer frequency, TF over GST control).
In the case of TCCGAT, the binding signal was 1.41 fold enrichment (6-mer frequency, TF over GST control).
On the same count and under the same terms, the figure for AACACT is 1.26 fold enrichment (6-mer frequency, TF over GST control); for CCGTTT it is 1.48 fold enrichment (6-mer frequency, TF over GST control).
With AAACTC, the binding signal is 1.18 fold enrichment (6-mer frequency, TF over GST control).
Still for that read-out and setting: in the case of ATGGCC it was 1.45 fold enrichment (6-mer frequency, TF over GST control); in that of CTGTAT, 1.34 fold enrichment (6-mer frequency, TF over GST control); in that of TTTGCA, 1.18 fold enrichment (6-mer frequency, TF over GST control).
In the case of CTTGAT, the binding signal was 1.38 fold enrichment (6-mer frequency, TF over GST control).
For the sequence AAAACC, the binding signal is 1.24 fold enrichment (6-mer frequency, TF over GST control).
As for GCTACT, the binding signal is 1.43 fold enrichment (6-mer frequency, TF over GST control).
As to TATCTT, the binding signal was 1.33 fold enrichment (6-mer frequency, TF over GST control).
Still for that read-out and setting: the figure for CAATTC is 1.24 fold enrichment (6-mer frequency, TF over GST control); for TAACAC it is 1.24 fold enrichment (6-mer frequency, TF over GST control); for ACGAAA it is 1.15 fold enrichment (6-mer frequency, TF over GST control).
On the same count and under the same terms, the figure for CTGCTC is 1.31 fold enrichment (6-mer frequency, TF over GST control); for TTTTTG it is 1.33 fold enrichment (6-mer frequency, TF over GST control).
Take TCTGAA: the binding signal is 1.21 fold enrichment (6-mer frequency, TF over GST control).
Take TCCGGT: the binding signal was 6.6 fold enrichment (6-mer frequency, TF over GST control).
Turning to TCTGCA, the binding signal was 1.43 fold enrichment (6-mer frequency, TF over GST control).

For the next assay, the target named is ETV5 (Homo sapiens, UniProt P41161 1-510). The assay is described as above. To be noted: protein: recombinant; tags: N-terminal GST; dsDNA, one strand shown. Summed up: as §1
ETV5, sequence (P41161 whole entry): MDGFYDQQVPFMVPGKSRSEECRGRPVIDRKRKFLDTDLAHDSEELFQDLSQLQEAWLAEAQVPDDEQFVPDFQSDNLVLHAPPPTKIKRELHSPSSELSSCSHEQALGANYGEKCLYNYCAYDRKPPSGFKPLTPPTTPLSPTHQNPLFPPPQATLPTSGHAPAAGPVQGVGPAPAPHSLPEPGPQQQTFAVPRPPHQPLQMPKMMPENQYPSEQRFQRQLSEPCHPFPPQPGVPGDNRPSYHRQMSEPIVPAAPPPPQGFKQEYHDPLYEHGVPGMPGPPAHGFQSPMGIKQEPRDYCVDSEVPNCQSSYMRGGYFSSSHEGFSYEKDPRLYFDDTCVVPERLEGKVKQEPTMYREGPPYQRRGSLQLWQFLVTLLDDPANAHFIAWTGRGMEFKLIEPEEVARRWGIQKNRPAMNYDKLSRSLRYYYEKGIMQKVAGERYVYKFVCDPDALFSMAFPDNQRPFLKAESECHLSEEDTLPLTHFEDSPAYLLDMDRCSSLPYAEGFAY
For the sequence TAAGTA, the binding signal is 1.18 fold enrichment (6-mer frequency, TF over GST control).
For TTGATG, the binding signal is 1.73 fold enrichment (6-mer frequency, TF over GST control).
For TTTGCT, the binding signal was 1.2 fold enrichment (6-mer frequency, TF over GST control).
CCTGCT: the binding signal is 1.64 fold enrichment (6-mer frequency, TF over GST control).
For TTCGAA, the binding signal was 1.18 fold enrichment (6-mer frequency, TF over GST control).
AATCCT: the binding signal is 1.43 fold enrichment (6-mer frequency, TF over GST control).
With TCCGCC, the binding signal was 1.69 fold enrichment (6-mer frequency, TF over GST control).
Still for that read-out and setting: in the case of ATAACT it was 1.29 fold enrichment (6-mer frequency, TF over GST control).
The same measure, in the same setting: the figure for GGCTCA is 1.22 fold enrichment (6-mer frequency, TF over GST control); for AACTAG it is 1.15 fold enrichment (6-mer frequency, TF over GST control).
Regarding ACGTTC, the binding signal was 1.27 fold enrichment (6-mer frequency, TF over GST control).
Take GCACTT: the binding signal was 1.88 fold enrichment (6-mer frequency, TF over GST control).
CTTGCG: the binding signal is 1.36 fold enrichment (6-mer frequency, TF over GST control).
As for TTCATG, the binding signal was 1.27 fold enrichment (6-mer frequency, TF over GST control).
Take CCTGGA: the binding signal was 1.47 fold enrichment (6-mer frequency, TF over GST control).
CTACTT: the binding signal was 1.78 fold enrichment (6-mer frequency, TF over GST control).
The same measure, in the same setting: the figure for CGTTTC is 1.72 fold enrichment (6-mer frequency, TF over GST control); for TTGGCA it is 1.07 fold enrichment (6-mer frequency, TF over GST control); for GCCTCG it is 1.33 fold enrichment (6-mer frequency, TF over GST control).
On to CGCTTC, for which the binding signal was 2.34 fold enrichment (6-mer frequency, TF over GST control).
For GATCTT, the binding signal is 1.21 fold enrichment (6-mer frequency, TF over GST control).
As to TCCGAT, the binding signal was 1.3 fold enrichment (6-mer frequency, TF over GST control).
On the same count and under the same terms, in the case of AACACT it was 1.28 fold enrichment (6-mer frequency, TF over GST control); in that of CCGTTT, 1.44 fold enrichment (6-mer frequency, TF over GST control).
As to AAACTC, the binding signal was 1.22 fold enrichment (6-mer frequency, TF over GST control).
As for ATGGCC, the binding signal is 1.42 fold enrichment (6-mer frequency, TF over GST control).
As to CTGTAT, the binding signal was 1.35 fold enrichment (6-mer frequency, TF over GST control).
On to TTTGCA, for which the binding signal was 1.22 fold enrichment (6-mer frequency, TF over GST control).
Consider CTTGAT, for which the binding signal was 1.43 fold enrichment (6-mer frequency, TF over GST control).
For the sequence AAAACC, the binding signal was 1.18 fold enrichment (6-mer frequency, TF over GST control).
Regarding GCTACT, the binding signal was 1.39 fold enrichment (6-mer frequency, TF over GST control).
Regarding TATCTT, the binding signal was 1.22 fold enrichment (6-mer frequency, TF over GST control).
Consider CAATTC, for which the binding signal was 1.37 fold enrichment (6-mer frequency, TF over GST control).
The same measure, in the same setting: the figure for TAACAC is 1.23 fold enrichment (6-mer frequency, TF over GST control); for ACGAAA it is 1.15 fold enrichment (6-mer frequency, TF over GST control).
As for CTGCTC, the binding signal was 1.26 fold enrichment (6-mer frequency, TF over GST control).
For TTTTTG, the binding signal is 1.42 fold enrichment (6-mer frequency, TF over GST control).
For the sequence TCTGAA, the binding signal was 1.09 fold enrichment (6-mer frequency, TF over GST control).
In the case of TCCGGT, the binding signal is 3.98 fold enrichment (6-mer frequency, TF over GST control).
TCTGCA: the binding signal is 1.36 fold enrichment (6-mer frequency, TF over GST control).

Another assay concerns the target HSF1 (Homo sapiens, UniProt Q00613 1-529). The assay is described as above. As to conditions: protein: recombinant; tags: N-terminal GST; chain copies: 3; dsDNA, one strand shown. The method, boiled down: as §1
Turning to TAAGTA, the binding signal is 1.76 fold enrichment (6-mer frequency, TF over GST control).
Regarding TTGATG, the binding signal was 1.43 fold enrichment (6-mer frequency, TF over GST control).
For the sequence TTTGCT, the binding signal was 1.47 fold enrichment (6-mer frequency, TF over GST control).
With CCTGCT, the binding signal is 1.34 fold enrichment (6-mer frequency, TF over GST control).
Same read-out and setting: in the case of TTCGAA it was 1.93 fold enrichment (6-mer frequency, TF over GST control); in that of AATCCT, 2.25 fold enrichment (6-mer frequency, TF over GST control).
Consider TCCGCC, for which the binding signal was 1.04 fold enrichment (6-mer frequency, TF over GST control).
For the sequence ATAACT, the binding signal was 1.15 fold enrichment (6-mer frequency, TF over GST control).
Regarding GGCTCA, the binding signal is 1.27 fold enrichment (6-mer frequency, TF over GST control).
AACTAG: the binding signal is 1.37 fold enrichment (6-mer frequency, TF over GST control).
Turning to ACGTTC, the binding signal was 1.94 fold enrichment (6-mer frequency, TF over GST control).
With GCACTT, the binding signal was 1.17 fold enrichment (6-mer frequency, TF over GST control).
On the same count and under the same terms, in the case of CTTGCG it was 1.26 fold enrichment (6-mer frequency, TF over GST control).
For the sequence TTCATG, the binding signal was 1.23 fold enrichment (6-mer frequency, TF over GST control).
Same read-out and setting: in the case of CCTGGA it was 1.77 fold enrichment (6-mer frequency, TF over GST control); in that of CTACTT, 1.44 fold enrichment (6-mer frequency, TF over GST control).
For CGTTTC, the binding signal is 1.24 fold enrichment (6-mer frequency, TF over GST control).
As for TTGGCA, the binding signal was 1.04 fold enrichment (6-mer frequency, TF over GST control).
Take GCCTCG: the binding signal is 1.31 fold enrichment (6-mer frequency, TF over GST control).
Still for that read-out and setting: in the case of CGCTTC it was 1.26 fold enrichment (6-mer frequency, TF over GST control).
